Results on 21 molecules are retold here after PubChem BioAssay (NCI).

A short description of experiment [1]: NCI Yeast Anticancer Drug Screen. Data for the rad50 strain (AID 155).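 Note: 0% = growth of vehicle-only cultures of the same strain.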 To be noted: S. cerevisiae rad50 strain growth inhibition; at 50.0 µM; stronger effect = higher value. The method in brief: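 Growth of the mutant yeast was measured after compound exposure and referenced to vehicle-treated cultures.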
Experiment [2] is described as follows: NCI Yeast Anticancer Drug Screen. Data for the mec2-1 strain (AID 157). Conditions: S. cerevisiae mec2-1 strain, at 50.0 µM, stronger effect = higher value. The essentials:
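Vehicle-treated cultures served as reference for growth inhibition of compound-exposed mec2-1 yeast.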

Experiment [3] in a line: NCI Yeast Anticancer Drug Screen. Data for the sgs1 mgt1 strain (AID 161).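 Note: 0% = growth of cultures given vehicle only.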 To be noted: S. cerevisiae sgs1 mgt1 strain, at 50.0 µM, stronger effect = higher value. The essentials:
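Inhibition of yeast growth, normalised to vehicle-treated controls, is reported for a strain bearing genetic alterations in DNA damage repair.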

Experiment [4] can be described thus: NCI Yeast Anticancer Drug Screen. Data for the cln2 rad14 strain (AID 165).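 Note: 0% = growth equal to vehicle treated cultures.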 Conditions: S. cerevisiae cln2 rad14 strain, at 50.0 µM, stronger effect = higher value. The essentials:
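Each compound was tested on cln2 rad14 yeast. Inhibition of growth was calculated against vehicle-exposed controls.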

Experiment [5] can be described thus: NCI Yeast Anticancer Drug Screen. Data for the bub3 strain (AID 167). Conditions: S. cerevisiae bub3 mutant strain, at 50.0 µM, stronger effect = higher value. The method in brief: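 Whole-cell yeast assay. The mutant strain was incubated with compounds, and growth inhibition was determined by comparison with vehicle-treated cells.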
A short description of experiment [6]: NCI Yeast Anticancer Drug Screen. Data for the mlh1 rad18 strain (AID 175). To be noted: S. cerevisiae mlh1 rad18 strain growth inhibition; at 50.0 µM; stronger effect = higher value. The method in brief: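 Vehicle-treated cultures served as the reference for growth inhibition in a yeast strain carrying DNA damage repair alterations exposed to each compound.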

This is part of a sample that, as a whole, favours compounds with a hit. Of some 79,000 tested, about 15% had one in any assay. Unmarked numbers belong to inactive results. The source made the active and inactive calls. Cut-off read from the data, not from the text of the source: active = growth inhibition above about 70%; inactive = the rest.

`COc1ccc(N2CCN(CC(O)COc3ccc(C(=O)Cc4ccccc4)cc3)CC2)cc1` (stereo unspecified): the growth inhibition is 96.4% (active) in experiment [1]; 96.8% (active) in experiment [2]; 99% (active) in experiment [3]; 86.6% (active) in experiment [4]; 91% (active) in experiment [5]; 96.7% (active) in experiment [6].
In the case of `O=C1N(Cc2ccccc2)[C@H]2CS(=O)(=O)C[C@@H]2N1Cc1ccccc1`, the growth inhibition in experiment [1] is 0.9%; in experiment [2] it was 4.1%; in experiment [3] it was 8.75%; in experiment [4], -10%; in experiment [5], 0.85%; in experiment [6], 12.7%.
As to `O=C(O)CCn1cnc2c(=S)nc[nH]c21`, the growth inhibition was -23.2% in experiment [1]; -23.1% in experiment [2]; -28.4% in experiment [3]; -3.05% in experiment [4]; -54.6% in experiment [5]; -16.5% in experiment [6].
`N#CCN1C(=O)c2ccccc2C1=O`: the growth inhibition in experiment [1] is 6%; in experiment [2], -2.85%; in experiment [3], 1.45%; in experiment [4], 2.15%; in experiment [5], 3.15%; in experiment [6] it was -15.8%.
For the molecule `CCCCOc1n[nH]c(=O)c2ccccc12`, the growth inhibition in experiment [1] is -2.4%; in experiment [2] it was -13%; in experiment [3], -3.65%; in experiment [4], -25.4%; in experiment [5], -7.9%; in experiment [6], 8.6%.
With `COc1c(Cl)c(Cl)c2ncc(Cl)cc2c1Cl`, the growth inhibition in experiment [1] is -3.7%; in experiment [2] it was -3.3%; in experiment [3] it was -3.5%; in experiment [4], -29.1%; in experiment [5], 14.8%; in experiment [6], -14.9%.
For the molecule `CCCCCCCCCCCCCCCCS(=O)(=O)N/N=C(/c1ccccc1Cl)N1CCOCC1`, the growth inhibition was -10.6% in experiment [1]; -35.4% in experiment [2]; -7.1% in experiment [3]; 16.4% in experiment [4]; -22.6% in experiment [5]; -6.75% in experiment [6].
For the molecule `COc1cc(OC)c(NC(=O)Nc2ccc([N+](=O)[O-])cc2OC)cc1Cl`, the growth inhibition was -21.6% in experiment [1]; -17.6% in experiment [2]; -7.15% in experiment [3]; -49.1% in experiment [4]; 1.25% in experiment [5]; -7.2% in experiment [6].
Consider `NC(CSC(c1ccccc1)(c1ccccc1)c1ccccc1)C(=O)OC(c1ccccc1)c1ccccc1` (stereo unspecified), for which the growth inhibition is 19.3% in experiment [1]; -7% in experiment [2]; 29.6% in experiment [3]; -44.5% in experiment [4]; -18.7% in experiment [5]; 22.2% in experiment [6].
Regarding `CNC(CCc1ccccc1)C(=O)O` (stereo unspecified), the growth inhibition was 1.9% in experiment [1]; -1.25% in experiment [2]; 8.4% in experiment [3]; -7.3% in experiment [4]; 4.4% in experiment [5]; 2.7% in experiment [6].
`CCOC(=O)C(NC(C)=O)C(O)c1ccccc1` (stereo unspecified): the growth inhibition in experiment [1] was -8.85%; in experiment [2], -16.2%; in experiment [3], -2%; in experiment [4] it was -24.6%; in experiment [5], -37.4%; in experiment [6], -9.95%.
As to `CSC(c1ccc(Oc2ccccc2)cc1)=[N+]1CCCCC1`, the growth inhibition is 47.2% in experiment [1]; 13.2% in experiment [2]; 49.4% in experiment [3]; 23.2% in experiment [4]; 53.5% in experiment [5]; 23.7% in experiment [6].
For `O=C1OC(c2ccccc2)(C2(c3ccccc3)C=C(c3ccccc3)C(=O)O2)C=C1c1ccccc1` (stereo unspecified), the growth inhibition was 39.2% in experiment [1]; -3% in experiment [2]; 0.7% in experiment [3]; -3.8% in experiment [4]; 5.3% in experiment [5]; 3.15% in experiment [6].
Turning to `CCCCCCSc1ccc([N+](=O)[O-])cc1[N+](=O)[O-]`, the growth inhibition is 4.95% in experiment [1]; -6% in experiment [2]; -10.6% in experiment [3]; -6.8% in experiment [4]; 24.9% in experiment [5]; -21.1% in experiment [6].
Consider `CC1([C@H]2CC[C@H]3[C@@H]4CC[C@H]5OC(=O)CC[C@]5(C)[C@H]4CC[C@]23C)SCCS1`, for which the growth inhibition in experiment [1] is 20.7%; in experiment [2], -19%; in experiment [3] it was 12.5%; in experiment [4], 8.6%; in experiment [5], 8.55%; in experiment [6], 14.8%.
`CCOC(=O)c1ccc2c(c1)C(C)(SC)C(=O)N2` (stereo unspecified): the growth inhibition in experiment [1] is -12.7%; in experiment [2] it was 0.7%; in experiment [3] it was -2.85%; in experiment [4], 4.65%; in experiment [5], -6.55%; in experiment [6], -1.35%.
As to `CSc1ccc(C(=O)C[n+]2cc3ccccc3cc2C)cc1`, the growth inhibition is -34.4% in experiment [1]; -2.5% in experiment [2]; -16.1% in experiment [3]; -26.6% in experiment [4]; 2.75% in experiment [5]; 0.7% in experiment [6].
Turning to `COc1cccc(CNc2ncnc3nc[nH]c23)c1`, the growth inhibition is 16.5% in experiment [1]; 1.85% in experiment [2]; 14.7% in experiment [3]; 4% in experiment [4]; -3.85% in experiment [5]; 24.6% in experiment [6].
`CN1c2ccccc2C2=C(c3ccccc3)CC[C@@H](C(=O)N3C4CC5CC[C@@]4(CS3(=O)=O)C5(C)C)[C@@H]21` (stereo partly specified): the growth inhibition in experiment [1] was -14.6%; in experiment [2] it was -6.2%; in experiment [3], 20.6%; in experiment [4], 10%; in experiment [5] it was -8.85%; in experiment [6], 31.8%.
Take `Cc1ccsc1/C=N/NC(N)=S`: the growth inhibition is 30% in experiment [1]; -7% in experiment [2]; 32.5% in experiment [3]; 5.55% in experiment [4]; 9.2% in experiment [5]; 28.7% in experiment [6].
`C=C(C)C(=O)OC1C(C(C)CCCO)=C(CO)CC2OC(=O)C(=C)C21` (stereo unspecified): the growth inhibition was -15.9% in experiment [1]; -29.1% in experiment [2]; -14.5% in experiment [3]; -7.7% in experiment [4]; -10.3% in experiment [5]; -29.1% in experiment [6].
